Laboratory results from PubChem BioAssay AID1510 (The Scripps Research Institute Molecular Screening Center, 2009).
About 570 (0.26%) of roughly 220,000 compounds were called active. The sample as a whole holds a higher share of actives than the screen did. Unmarked numbers belong to inactive results. Rule as the data show it: active = inhibition above about 29%; inactive = the rest.

Molecular target: Sphingosine 1-phosphate receptor 4 (Homo sapiens) (UniProt O95977)
Assay: blockers of human S1P4 receptor – cell-based, primary screen (AID 1510);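 also: 0% = wells stimulated with agonist and 100% = vehicle wells without agonist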
Conditions: S1P4-expressing cells, antagonist mode, reporter read-out; at 4.98 µM; active compounds read high

Sequence of Sphingosine 1-phosphate receptor 4 (Homo sapiens) (O95977 whole entry, looked up): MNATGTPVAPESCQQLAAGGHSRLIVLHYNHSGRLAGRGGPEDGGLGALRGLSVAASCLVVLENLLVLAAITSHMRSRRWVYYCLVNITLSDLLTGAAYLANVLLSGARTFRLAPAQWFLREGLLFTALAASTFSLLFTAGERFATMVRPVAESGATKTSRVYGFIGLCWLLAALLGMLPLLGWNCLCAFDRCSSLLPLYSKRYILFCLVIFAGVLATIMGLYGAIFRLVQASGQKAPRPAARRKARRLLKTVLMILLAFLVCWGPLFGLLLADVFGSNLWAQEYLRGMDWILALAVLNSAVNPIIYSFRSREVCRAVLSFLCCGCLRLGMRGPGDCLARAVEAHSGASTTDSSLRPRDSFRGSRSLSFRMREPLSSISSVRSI

| Structure (SMILES) | inhibition |
| --- | --- |
| Cc1cc(NC(=O)CSCc2ccccc2C)no1 | -4.86% |
| O=C(Nc1ccccc1)c1nnsc1S(=O)(=O)c1ccc(Cl)cc1 | 93.8% (active) |
| CCCc1nc2c(C)cc(-c3nc4ccccc4n3C)cc2n1Cc1ccc(-c2ccccc2C(=O)O)cc1 | -1.52% |
| CCNC(=O)NNC(=O)C1CC(c2cccs2)=NO1 (configuration not stated) | -2.29% |
| Cc1nc2cc3c(cc2s1)OCO3 | -20.6% |
| COc1ccc(Nc2nc(-c3ccccc3)cs2)cc1 | -20.3% |
| COc1ccc2ccccc2c1CNc1nnnn1C | 6.29% |
| CCn1nnnc1SCC(=O)c1ccc(C)cc1C | -2.87% |
| Cc1ccc(C2CCN(C(=S)Nc3cccc(Cl)c3)C2)cc1 (configuration not stated) | 3.99% |
| COCC(=O)Nc1cc(C(=O)OC)cc(C(=O)OC)c1 | -10.1% |
| CC(=O)Nc1ccc(S(=O)(=O)NC2(C(F)(F)F)C(=O)Nc3c2c(=O)[nH]c(=O)n3Cc2ccccc2)cc1 (configuration not stated) | -16.6% |
| C/C(=N\NC(=O)c1nc(C)cc(C)n1)c1ccccc1 | 4.33% |
| CC(=O)Nc1ccc(S(=O)(=O)N2CCN(c3ccc([N+](=O)[O-])c(NCCN4CCOCC4)c3)CC2)cc1 | -3.22% |
| O=C1Nc2cc(Cl)c(Cl)cc2N(O)N1c1ccccc1Cl | -11.4% |
| CC(=O)Nc1nonc1-c1nc2ccccc2n1Cc1ccccn1 | -6.67% |
| Cc1cc(C(=O)CSc2nc(N)cc(=O)[nH]2)c(C)n1-c1cccc(F)c1 | -13.7% |
| Nc1c(C(=O)O)cnn1-c1ccccc1 | -7.33% |
| Cc1cc(C(=O)Nc2c(C)n(C)n(-c3ccccc3)c2=O)cs1 | -8.59% |
| CCc1nnc(NS(=O)(=O)c2ccc(NC(=S)NC(=O)/C=C/c3cccs3)cc2)s1 | 9.53% |
| CC[C@H]1CN2CCc3cc(OC)c(OC)cc3[C@@H]2C[C@@H]1C[C@H]1NCCc2cc(OC)c(OC)cc21 | 82.3% (active) |
| Cc1ccc2cc(/C=N/Nc3ccc(C(=O)O)cc3)c(Cl)nc2c1 | 4.36% |
| O=C(/C=C/Sc1ncn[nH]1)c1ccc(Cl)cc1 | 47.2% (active) |
| CCOc1ncccc1C(=O)N(C)CC(=O)Nc1ccc(F)cc1 | -7.65% |
| CCCCCCCC(=O)NC(Nc1ccccc1OC)C(Cl)(Cl)Cl (configuration not stated) | 8.46% |
| COc1cc(NC(=O)CN(C)S(=O)(=O)c2ccc3nc(C)sc3c2)cc(OC)c1 | -2.8% |
| NC(=O)N/N=C\c1cccs1 | -18.6% |
| CC1CC(C)CN(S(=O)(=O)c2cccc(C(=O)N3C(=O)c4cccc(N)c4C3=O)c2)C1 (configuration not stated) | 37.9% (active) |
